A selection: hits, their analogues and other compounds. The true share with any hit is near 0.56%.
Glyco luc inh: blocks N-linked glycosylation in D54 reporter cells | D54 ERlucT glycosylation luciferase reporter, 24 h; percent of 100 nM tunicamycin response | reporter increase, % at 12.5 µM | actives 0.23% (n = 360,000) | AID 588692;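 active = mean luciferase reporter signal, scaled so untreated is 0 and the glycosylation-blocking control 100, at or above a set limit in every replicate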;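 also: luciferase carries N-glycosylation sites so blocking glycosylation raises the light; 0% = median of neutral control wells and 100% = median of 100 nM tunicamycin wells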
ERp5 inh: inhibitors of human ERp5; actives 0.05% (n = 350,000); ERp5 insulin aggregation, absorbance 650 nm, 90 min; inhibition, % at 9.99 µM; Q15084;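 active = mean replicate inhibition above about 25%, with every replicate also reaching it, limit read from the data, passing the limit was not always enough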
Vif inh: blocks HIV Vif function | HEK293T cells, Vif self-association by quenched fluorescence, imaging, 24 h | inhibition, % at 7.49 µM | actives 0.35% (n = 340,000); in the data active = inhibition above about 50%, passing the limit was not always enough
PDI inh: inhibitors of human protein disulfide isomerase. PDI insulin aggregation turbidity, A650, 90 min. inhibition, % at 10 µM. P07237. actives 0.052% (n = 350,000). AID 588391;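 active = mean inhibition across replicates of 30% or more, whatever share of single replicates reach that level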
Target sequence (P07237 whole entry, looked up): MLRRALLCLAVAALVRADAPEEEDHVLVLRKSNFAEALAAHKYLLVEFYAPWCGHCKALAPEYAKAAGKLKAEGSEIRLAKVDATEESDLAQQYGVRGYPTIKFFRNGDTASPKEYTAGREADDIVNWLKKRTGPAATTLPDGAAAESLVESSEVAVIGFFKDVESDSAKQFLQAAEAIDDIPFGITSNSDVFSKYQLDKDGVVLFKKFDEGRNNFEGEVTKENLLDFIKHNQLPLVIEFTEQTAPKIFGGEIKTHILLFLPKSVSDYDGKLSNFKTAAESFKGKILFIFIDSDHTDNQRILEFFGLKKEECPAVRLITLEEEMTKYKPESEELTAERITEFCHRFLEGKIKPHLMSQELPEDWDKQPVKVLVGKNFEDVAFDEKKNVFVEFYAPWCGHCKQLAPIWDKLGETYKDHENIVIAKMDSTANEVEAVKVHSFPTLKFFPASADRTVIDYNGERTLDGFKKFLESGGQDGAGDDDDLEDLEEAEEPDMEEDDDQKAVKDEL
PvdQ acylase: P. aeruginosa PvdQ acylase inhibition. purified PvdQ acylase, fluorescence plate reader. inhibition, % at 10 µM. actives 0.063% (n = 340,000); in the data active = inhibition above about 30%, passing the limit was not always enough;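 also: 0% = vehicle neutral wells and 100% = reference inhibitor wells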
Numbers without * were called inactive; i = inactive; u = inconclusive; x = no result shown.

SMILES	Glyco luc inh	ERp5 inh	Vif inh	PDI inh	PvdQ acylase
CCN1CCCC1CNC(=O)CSCc1nc(-c2ccccc2C)oc1C (stereo not drawn)	-2	x	7	3	-2
Cc1ccc(-c2nn3c(C)nnc3c3ccccc23)cc1S(=O)(=O)NCCO	12	-6	0	3	-20
Cc1c(NC(=O)c2ccc(Cl)c([N+](=O)[O-])c2)cccc1-n1cnnn1	-2	-1	56*	-1	-12
CC(=O)Nc1cccc(-c2ccnc3c2CC(C)(C(=O)Nc2cccc(C(C)=O)c2)O3)c1 (stereo not drawn)	30*	-2	-11	-1	x
CCN1CCCC1CNS(=O)(=O)c1cccc(C(F)(F)F)c1 (stereo not drawn)	0	2	2	-1	-2
S=c1nc(C2COc3ccccc3O2)[nH][nH]1 (stereo not drawn)	3	5	-11	-2	-7
C#CCOCCOCCOCCNc1nc(N2CCN(C(=O)C(Cc3cc4ccccc4[nH]3)n3cc(C(N)C(C)CC)nn3)CC2)nc(N2CCN(C(=O)C(Cc3cc4ccccc4[nH]3)n3cc(C(N)C(C)CC)nn3)CC2)n1 (stereo not drawn)	-1	x	-6	55*	-1
CCCC(=O)NC(NC(=S)Nc1ccc(N=Nc2ccccc2)cc1)C(Cl)(Cl)Cl (stereo not drawn)	30*	0	-6	5	17
Cc1ccc(CNC(=O)[C@H]2O[C@@H](n3cnc4c(N)ncnc43)[C@H](O)[C@@H]2O)o1	-1	-2	24	x	x
CCOc1ccccc1C1C2=C(COC2=O)Nc2cc3c(cc21)OCO3 (stereo not drawn)	15	-6	81*	-2	-14
NCC[C@H]1CC[C@@H](NC(=O)NC2CCCCC2)[C@@H](CO)O1	x	-1	x	x	x
O=c1[nH]c(=O)n([C@H]2C[C@H](O)[C@@H](CO)O2)cc1F	-2	2	4	0	-11
O=C(Nc1ccc(NC(=O)c2ccccc2F)cn1)c1ccco1	-16	-2	8	9	-7
CN=C1S/C(=C\c2ccc(Cl)cc2)C(=O)N1C	1	1	9	0	14
CCOc1cccc(NC(=O)C2CCCN(S(=O)(=O)c3ccc(-n4cnnn4)cc3)C2)c1 (stereo not drawn)	-1	x	-9	-3	-9
CCOc1ccccc1NC(=O)/C(C#N)=C/c1cccnc1	2	7	8	3	-3
O=C(O)c1cccc(Nc2ccnc(Nc3cccc(C(=O)O)c3)n2)c1	-1	3	140*	-2	3
Cc1cc(C)cc(N(CC(=O)NC2CCCCC2)C(=O)CNC(=O)c2ccco2)c1	3	0	u	7	-6
CC(=O)Nc1ccc(S(=O)(=O)Nc2nnc(CC(C)(C)C)s2)cc1	0	4	-10	-2	-11
CO[C@H]1CN(C)C(=O)c2cc(NC(=O)CC(F)(F)F)ccc2OC[C@H](C)N(C(=O)C2CC2)C[C@@H]1C	x	42*	x	x	x
O=C(c1cccc(Cl)c1)N1CCC2(CC1)NCCc1[nH]cnc12	1	0	52*	0	5
O=C(COc1ccc(S(=O)(=O)N2CCOCC2)cc1)NC1CCCC1	2	x	24	0	-20
O=C(NC1CCCC(C(F)(F)F)C1)c1ccc([N+](=O)[O-])o1 (stereo not drawn)	29*	1	-2	-15	-20
O=C(c1cc(-c2cccnc2)nc2ccc(Cl)cc12)N1CCN(S(=O)(=O)c2cccs2)CC1	-3	-26	22	-4	-13
COc1ccc(F)cc1-c1cc(NC(C)=O)c2ncc(-c3cc(OC)c(OC)c(OC)c3)n2c1	21	11	68*	4	x
SMILES	Glyco luc inh	ERp5 inh	Vif inh	PDI inh	PvdQ acylase
COC(=O)C1CCN(C2CC(=O)N(c3cc(C)cc(C)c3)C2=O)CC1 (stereo not drawn)	0	3	4	17	36*
N#CC(c1ccc(F)cc1)c1ccc(C(=O)c2ccccc2)cc1 (stereo not drawn)	-6	x	-6	24	48*
Oc1ccc(Cl)cc1C1=NNC(c2cccs2)C1 (stereo not drawn)	1	-8	3	-3	34*
O=C(CCCN1C(=O)/C(=C\c2cccc(Br)c2)SC1=S)Nc1ccc(C(=O)O)cc1	-1	0	77*	-2	x
CCOc1ccc(C(=O)Nc2cccc(C)n2)cc1	-12	x	20	-3	51*
COc1ccc(CC(=O)NNC(=O)CN(C)S(=O)(=O)c2ccc(Cl)cc2)cc1OC	0	3	-23	-9	1
CCOC(=O)c1ccc[n+](CC(=O)Nc2cc(C(F)(F)F)ccc2Cl)c1	5	3	53*	2	-8
CN(C)c1ccc(C(=O)c2ccc(N(C)C)c3ccccc23)cc1	10	x	78*	-49	-2
COc1ccc(OC)c(NC(=O)CSc2nnc(-c3ccco3)o2)c1	0	2	4	-6	0
Cc1oc(C(=O)O)cc1COc1ccc2c(C)cc(=O)oc2c1	2	x	-4	-5	-10
CC1CN(S(=O)(=O)c2cccc(C(=O)NCCCn3ccnc3)c2)CC(C)O1 (stereo not drawn)	0	x	3	8	-16
CCN1CCCC1CNS(=O)(=O)c1ccc(F)c(Cl)c1 (stereo not drawn)	1	2	51*	2	6
CCN(c1ccccc1)S(=O)(=O)c1cc(C(=O)Nc2ccccc2Cl)ccc1F	-4	12	1	-5	49*
CCOC(=O)c1c(NC(C)=O)sc2c(OCCN(CC)CC)c(Br)ccc12	85*	-5	-8	4	-9
CCCOc1ccc(C(=O)CCC(=O)OCC(=O)Nc2cccc(S(N)(=O)=O)c2)cc1	5	4	-2	-1	49*
N#Cc1cccnc1Nc1ccc(Cl)cc1	1	-9	-3	11	32*
CCN(c1ccccc1)S(=O)(=O)c1ccc(C(=O)NC2CCN(Cc3ccccc3)CC2)cc1	48*	x	-19	-11	-11
COc1ccc(C2(CNC(=O)c3cc(OC)c(OC)c(OC)c3)CCCC2)cc1OC	35*	0	24	2	1
COCCN(C(=O)CNC(=O)c1ccco1)C(C(=O)NC1CCCC1)c1cccc(OC)c1 (stereo not drawn)	-1	-7	52*	11	5
CC[C@@]1(c2ccccc2OC)ON(c2ccccc2C(F)(F)F)C1=O	43*	7	-10	7	-14
Cc1ccc2c(c1)C1CN(C)CCC1N2C(=O)c1ccccc1NS(=O)(=O)c1ccc(F)cc1 (stereo not drawn)	1	-4	1	4	-3
Cc1ccc2c(c1)=N/C(=N\c1[nH]c(O)c3ccccc13)N=2	0	-2	i	-2	x
Cc1ccc(O)c(NC(=O)C2CC(c3ccc(F)cc3)=NO2)c1 (stereo not drawn)	-2	x	3	4	-9
CCCc1cc(C(=O)N/N=C/c2ccc(CC)s2)c2ccccc2n1	14	x	x	-1	12
Cc1cccc(NC(=O)CNC(=O)c2ccc3c(c2)OCO3)n1	2	-2	-5	-5	-4
N#CC(Sc1ccccn1)c1ccc(Cl)cc1 (stereo not drawn)	0	-2	1	-11	48*
CCn1c(COc2cccc(OC)c2)nnc1SCC(=O)NC1CCCC1	-1	-1	51*	7	-16
Cc1cc(NC(=O)c2ccccc2)c(Cl)cc1N	0	-7	116*	1	-17
CCOc1ccc(-c2c(C(=O)N/N=C/c3cccs3)nnn2-c2nonc2N)cc1	1	3	82*	4	5

Screens from PubChem.
